Compounds with a hit are over-represented: about 1.5% of the library has one in this group of screens.
CRFBP-R2 block = antagonists of CRF-binding protein/CRF-R2 receptor complex. HEK293 CRF-R2/CRF-BP, CRF-induced calcium fluorescence. AID 588475. inhibition, % at 11.8 µM. actives 0.59% (n = 350,000);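 active = inhibition of the ligand-induced calcium signal above about 50% at the single tested concentration, limit read from the data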
NTR1 ag = activates human neurotensin receptor 1. P30989. NTR1-U2OS beta-arrestin-GFP spot imaging, agonist mode. activation, % at 20 µM. actives 0.17% (n = 330,000);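 active = activation at or above 40% of the spot to cytoplasm intensity ratio, with at least 20 cells analyzed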;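 note: 0% = DMSO without peptide and 100% = 100 nM NTR1 peptide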
Target sequence (P30989 whole entry, looked up): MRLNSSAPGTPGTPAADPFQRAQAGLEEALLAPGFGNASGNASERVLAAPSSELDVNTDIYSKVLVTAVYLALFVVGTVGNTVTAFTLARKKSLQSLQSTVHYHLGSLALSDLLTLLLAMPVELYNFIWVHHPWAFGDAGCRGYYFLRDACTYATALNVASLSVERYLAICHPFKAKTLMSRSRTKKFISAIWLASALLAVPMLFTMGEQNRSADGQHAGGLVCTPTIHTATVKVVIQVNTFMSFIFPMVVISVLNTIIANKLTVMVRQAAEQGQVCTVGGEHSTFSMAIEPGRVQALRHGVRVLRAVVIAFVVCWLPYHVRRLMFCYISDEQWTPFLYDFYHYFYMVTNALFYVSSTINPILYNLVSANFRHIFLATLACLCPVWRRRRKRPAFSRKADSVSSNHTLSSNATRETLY
CRFBP-R2 agonist = CRF-BP/CRF-R2 complex agonism; AID 588473; actives 0.46% (n = 350,000); HEK293 CRF-R2/CRF-BP, calcium dye fluorescence (FLIPR); percent of saturating CRF peptide response; activation, % at 13.2 µM;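 active = activation of at least 50%, plus an integration ratio under a set limit after plate pattern correction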;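 note: plate controls were neutral control wells without compound for no effect and CRF at EC100 for full effect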
V-ATPase pHluor = yeast V-ATPase proton transport regulation by pHLuorin | S. cerevisiae, pHLuorin cytosolic pH fluorescence | response, % at 10 µM | actives 0.37% (n = 350,000); in the data active = response mostly above about 7.3%, no sharp cut-off; inactive = mostly below about 5.4%; note: actives read high
The depositor's hits bear a star; · = no result given.

SMILES	CRFBP-R2 block	NTR1 ag	CRFBP-R2 agonist	V-ATPase pHluor
CCN(c1ccccc1)S(=O)(=O)c1ccc(NC(=O)c2ccco2)cc1	77*	0	-2	1
CC1=NN(c2ccccc2)C(c2ccco2)C1 (stereo unspecified)	7	·	-2	3
CN(C)S(=O)(=O)c1cccc(NC(=S)NC2CCCCC2)c1	13	-1	0	2
C=CCOc1cccc(C(=O)/C=C2/C(=O)Nc3ccccc32)c1	-14	66*	-2	-1
Cc1cc(N2CCOCC2)nc(N)n1	-61	0	164*	2
CC(=O)Oc1cccc(N2C(=O)C3C4C=CC(C4)C3C2=O)c1 (stereo unspecified)	7	1	-2	5
O=[N+]([O-])c1ccc(O)c(-c2cc(C(F)(F)F)nc(-c3ccccc3)n2)c1	59*	15	62*	1
COc1ccc(C(=O)NCC(=O)N2CCN(C(=O)c3ccco3)CC2)cc1OC	20	0	0	6
CCOC(=O)C1C(=O)NC(N2CCCCC2)=NC1c1ccco1 (stereo unspecified)	18	0	-1	15*
Cc1ccsc1/C=N\NC(=O)CCc1c(C)n[nH]c1C	52*	1	4	-1
Cc1nn(-c2ccccc2)c(N2CCCC2)c1/C=N/Nc1ccc(S(N)(=O)=O)cc1[N+](=O)[O-]	60*	24	0	-3
CCOC(=O)[C@H]1[C@H]2COc3ccccc3[C@@H]2N2C(=O)CN(Cc3ccc(C)cc3)C(=O)[C@@]12C	-2	2	8	9
CC1CCCC(NC(=O)Cn2cc(Br)ccc2=O)C1C (stereo unspecified)	-4	0	0	1
COc1cccc(COC(=O)CCNC(=O)c2ccc(Cl)cc2)c1OC	20	-1	-2	0
O=C(Nc1ccc(C(F)(F)F)cc1)C1=NN(C2CCS(=O)(=O)C2)C(=O)CC1 (stereo unspecified)	9	-2	2	9
COc1ccc(CN(C(=O)c2ccc(C)cc2)C2CCS(=O)(=O)C2)cc1 (stereo unspecified)	64*	1	0	-1
CN1CCCN(C(=O)c2cc3c(s2)CCCC3)CC1	6	1	-1	2
COc1ccc(C(=O)/C(C#N)=N/Nc2cccc([N+](=O)[O-])c2)cc1	57*	·	28	-4
Cc1ccc(N(CC(=O)NC2CCCCC2)C(=O)Cn2nnc(-c3ccc(C)o3)n2)cc1	-18	1	-1	13*
COc1cc(C(=O)NCC(c2ccco2)N2CCOCC2)cc(OC)c1OC (stereo unspecified)	0	0	-1	-2
CCCCOc1ccc(C(=O)NCC(=O)NC2CCC(C)CC2)cc1 (stereo unspecified)	-9	1	1	2
Cc1ccc(CN2CCN(/N=C/C(Br)=C\c3ccccc3)CC2)cc1	-74	3	129*	2
CCC(C)NC(=O)Cn1cnc2sc(C)c(S(=O)(=O)N3CCN(c4ccccc4OC)CC3)c2c1=O (stereo unspecified)	-8	0	-1	-2
CCCCCn1nc(-c2ccccc2)c2nc3ccccc3nc21	-256	3	176*	-2
Cc1cc(S(=O)(=O)c2ccc(Cl)cc2)nc(S(=O)(=O)c2ccc(Cl)cc2)c1C#N	-31	·	20	-3
SMILES	CRFBP-R2 block	NTR1 ag	CRFBP-R2 agonist	V-ATPase pHluor
CCOC(=O)c1[nH]c(C)c(CC(C)C)c1C	-16	1	-1	-4
CCN1CCN(C(=O)CS(=O)Cc2nc(-c3cccc(C)c3)oc2C)CC1 (stereo unspecified)	-15	0	0	-2
Cc1ccc(CNc2nc(Cl)c(C#N)s2)cc1	-15	-1	1	15*
CCC1(c2ccc(Cl)cc2)NC(=O)N(Cc2ccc(C(=O)OC)cc2)C1=O (stereo unspecified)	-45	7	8	13*
Cc1ccc(C)c(NC(=O)Cn2cnc3c(oc4ccccc43)c2=O)c1	52*	-1	-4	-1
COc1ccc(CCNC(=O)C(=O)NCC2OCCN2S(=O)(=O)c2ccc(Cl)cc2)cc1 (stereo unspecified)	15	0	0	-1
CCOc1ccccc1N(CC(=O)N1CCC(C(N)=O)CC1)S(=O)(=O)c1ccc(SC)cc1	75*	-1	-1	1
CCN(CC)C(=O)Cn1c(=O)c2ccccc2n2c(=S)sc(-c3cccc(C)c3)c12	-123	7	55*	1
Cc1ccc(CN2CCCN(C)CC2)c(C)c1	13	0	1	3
CCCNC(=O)c1nn2cc(Br)cnc2c1Br	-5	0	-1	0
O=c1[nH]c2ccccc2c(O)c1O	97*	0	0	0
C[C@H](NC(=O)Nc1ccc2c(c1)OCCO2)C(=O)O	96*	1	-1	7
CCN(c1cccc(C)c1)c1nc2ccsc2c(=O)s1	70*	1	-6	-6
COc1ccc(C2=Nn3c(nnc3-c3ccco3)SC2)cc1	68*	0	-6	3
COc1ccccc1CNS(=O)(=O)c1ccc(-n2cccn2)cc1	0	1	-2	0
COC(=O)CN1C(=O)COc2ccc(S(=O)(=O)NCc3ccc(Cl)cc3)cc21	99*	0	1	3
Cc1oc(-c2cccs2)nc1CNC[C@H]1O[C@@H](n2cnc3c(N)ncnc32)[C@H](O)[C@@H]1O	-5	0	0	-4
CCOc1ccc(S(=O)(=O)N2CCN(C(=O)c3ccncc3)CC2)cc1	62*	0	1	0
CC(=O)Nc1ccc2c(c1)Cc1cc(N3C(=O)C=CC3=O)ccc1-2	-40	·	51*	-3
COc1ccc(CCNC(=O)C2CC(c3cc(C(F)(F)F)cc(C(F)(F)F)c3)=NO2)cc1 (stereo unspecified)	-4	0	0	-4
CC[C@]12c3[nH]c4ccc(OC)cc4c3CCN1C(=O)C(CC(=O)NCCCN(C)C)C[C@@H]2C(=O)N1CCN(C(=O)c2ccco2)CC1 (stereo partly specified)	0	0	-1	-2
COc1cc(SC)ccc1C(=O)Nc1ncc(C)s1	105*	4	0	4
O=S1(=O)C=C(Sc2nc3ccccc3s2)c2ccccc21	-40	-2	-1	·
CCCCC(=O)N(CCC)CCC	-7	·	0	2
CCOC(=O)C1CCCN(C(=S)Nc2cccc(Cl)c2)C1 (stereo unspecified)	12	1	-1	2
CC(C)(C)c1ccccc1NC(=O)NC1CCN(Cc2c(F)cccc2Cl)CC1	3	0	1	4
CN(C)CC(=O)Nc1ccc2c(c1)[C@H]1C[C@H](CC(=O)NCc3ccc4c(c3)OCO4)O[C@H](CO)[C@H]1O2	-13	·	0	4
O=C(NCc1ccc(F)cc1)c1cccc2c1C(=O)c1ccc(N3CCOCC3)cc1S2(=O)=O	-2	-1	28	-3
